Data from PubChem BioAssay.
Several values for one entry are separate records, joined by “and”; a condition that tells them apart may be missing. Equal entries are not always repeated. Records with an inconclusive call do not appear. Activity calls are given as the source filed them.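 Rule for the calls, unless noted: active = normalized viability below 100% at a tested concentration; inactive = the rest.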

What was measured:
[1] = viability loss in pontine glioma line – cell-based, SU-DIPG-XIII, MIPE5.0, CellTiter-Glo, qHTS, dose response (AID 1347064; cut-off not given, nearly all actives have AC50 up to about 23 µM;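 for AC50: cells exposed to compound for 48 hours before the viability read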); settings: CellTiter-Glo ATP luminescence
[2] = JHH-DIPG-1 glioma cell viability, MIPE5.0 library, CellTiter-Glo luminescence, qHTS (AID 1347067; cut-off not given, nearly all actives have AC50 up to about 26 µM;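 note: cells exposed to compound for 48 hours before readout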); settings: JHH-DIPG-1 glioma viability, CellTiter-Glo ATP luminescence
[3] = viability loss in pontine glioma line – cell-based, SU-DIPG-XXV, MIPE5.0, CellTiter-Glo, qHTS, dose response (AID 1347065; cut-off not given, nearly all actives have AC50 up to about 26 µM;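 note: cells exposed to compound for 48 hours before ATP readout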); settings: CellTiter-Glo ATP luminescence
[4] = growth inhibition of DIPG cells – cell-based, MIPE5.0 library, qHTS (AID 1347068; cut-off not given, nearly all actives have IC50 up to about 30 µM); settings: SU-DIPG-XXV viability
[5] = viability loss with induced miR-34 in A549 – imaging, A549 dox-inducible miR-34, nuclei and caspase counts, primary screen (AID 1347080;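 active = compounds whose cell count with miR-34 switched on is under 0.7 times the count with it off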); settings: A549 miR-34 inducible, Hoechst nuclei count, 48 h
[6] = MELAS cybrid and Rieske KO viability enhancers – cell-based, MELAS cybrids, Rieske KO mouse fibroblasts, CellTiter-Glo, primary screen (AID 1508586;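 active = mean z-score across replicates of 1.96 or higher in either the MELAS or the Rieske mutant cell line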;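 note: z relative to plate mean and SD of compound and empty wells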); settings: low glucose
[7] = galactose survival enhancers in mitochondrial complex I cybrids – cell-based, galactose medium, ATP luminescence, primary screen (AID 1645843;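 active = z-score of at least 1.8 in each of two replicates, scored against plate mean and spread of sample wells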;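 note: positive z means more ATP and so rescue of galactose-driven cybrid death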); settings: complex I mutant cybrid cells, 72 h, stronger effect = higher value
[8] = growth inhibition of DIPG cells – cell-based, MIPE4.0 library, CellTiter-Glo luminescence, qHTS (AID 1347066; cut-off not given, nearly all actives have AC50 up to about 30 µM;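 note: cells exposed to compound for 48 hours before readout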); settings: SU-DIPG-VI viability, CellTiter-Glo ATP luminescence
[9] = drug combination growth inhibition, ovarian cancer – cell-based, oncology-focused library, rucaparib conditional, profiling panel (AID 1508598); settings: patient-derived ovarian cancer cells, CellTiter-Glo viability, 144 h, stronger effect = lower value
[10] = compounds altering HSF1 focus formation in cells – imaging, Selleck Cancer Library (AID 1347162; in the data active = plate-normalised HSF1 focus index below about 0.46); settings: human cells, HSF1 nuclear foci imaging, at 10 µM; SSMD: measured here: HSF1 foci SSMD mean; cell count: measured here: cell number; plate-normalised HSF1 focus index: stronger effect = lower value
[11] = stronger effect = lower value, cell number ratio, induced over uninduced
[12] = measured here: relative caspase fold change +Dox/-Dox
[13] = measured here: total cells with miR-34 induction, stronger effect = lower value
[14] = measured here: total cells without miR-34 induction
[15] = MELAS cybrid survival, CellTiter-Glo 48 h, stronger effect = higher value
[16] = Rieske KO mouse fibroblast survival, CellTiter-Glo 72 h

## Nc1nc2c(c(=O)[nH]1)N1CN(c3ccc(C(=O)N[C@@H](CCC(=O)O)C(=O)O)cc3)CC1CN2 (stereo partly specified)
[1]
  outcome: inactive
[2]
  outcome: inactive

## Cc1nnc(C(C)C)n1C1CC2CCC(C1)N2CCC(NC(=O)C1CCC(F)(F)CC1)c1ccccc1 (stereo unspecified)
[1]
  outcome: inactive
[3]
  outcome: inactive
[2]
  outcome: inactive
[4]
  outcome: inactive
[5]; [11]
  fold change: 0.913 (inactive) and 0.876 (inactive)
[5]; [12]
  fold change: 0.655 and 0.632
[5]; [13]
  cell count: 8280 and 7990
[5]; [14]
  cell count: 9060 and 9120
[6]; [15]
  z-score: 0.322 (inactive) and -0.218 (inactive)
[6]; [16]
  z-score: -0.412 and -0.846
[7]
  z-score: 0.505 (inactive)

## Cc1cc(-c2cnn3c(NCC4CC(C)(O)C4)cc(Oc4cccnc4)nc23)ccc1C(=O)NC1CC1 (stereo unspecified)
[1]
  outcome: inactive
[3]
  AC50: 1.48 µM (active)
[4]
  outcome: inactive

## Cc1cc(C)cc(Oc2ccc(CNC(=O)[C@H](C)N)cc2C)c1
[1]
  AC50: 26.3 µM (active)
[3]
  AC50: 18.6 µM (active)
[4]
  outcome: inactive

## CN(C)C(=O)c1cc2cnc(Nc3ccc(N4CCNCC4)cn3)nc2n1C1CCCC1
[1]
  outcome: inactive
[3]
  outcome: inactive
[2]
  outcome: inactive
[4]
  outcome: inactive
[5]; [11]
  fold change: 1 (inactive)
[5]; [12]
  fold change: 0.436
[5]; [13]
  cell count: 5240
[5]; [14]
  cell count: 5220
[6]; [15]
  z-score: -0.462 (inactive)
[6]; [16]
  z-score: -0.582

## CN(Cc1ccccc1)C(=O)c1ccc(S(=O)(=O)Nc2ccccc2)cc1
[1]
  outcome: inactive
[2]
  outcome: inactive
[4]
  outcome: inactive

## Cc1ccc2nc(NC(=O)CSc3nc4c(c(=O)n3-c3ccccc3)SCC4)sc2c1
[1]
  outcome: inactive
[8]
  outcome: inactive
[2]
  outcome: inactive
[4]
  outcome: inactive
[5]; [11]
  fold change: 1.08 (inactive)
[5]; [12]
  fold change: 1.26
[5]; [13]
  cell count: 7960
[5]; [14]
  cell count: 7340
[6]; [15]
  z-score: -0.206 (inactive)
[6]; [16]
  z-score: -0.109
[9]; at 0.000305 µM, OCI-C5x cells, with rucaparib 10 µM, 100% = cells with rucaparib alone
  viability: 116% (inactive)
[9]; at 0.000305 µM, OCI-C5x cells, without rucaparib
  viability: 106% (inactive)
[9]; at 0.000305 µM, OCI-P5x cells, with rucaparib 20 µM, 100% = cells with rucaparib alone
  viability: 106% (inactive)
[9]; at 0.000305 µM, OCI-P5x cells, without rucaparib
  viability: 100% (inactive)
[9]; at 0.00122 µM, OCI-C5x cells, with rucaparib 10 µM, 100% = cells with rucaparib alone
  viability: 113% (inactive)
[9]; at 0.00122 µM, OCI-C5x cells, without rucaparib
  viability: 109% (inactive)
[9]; at 0.00122 µM, OCI-P5x cells, with rucaparib 20 µM, 100% = cells with rucaparib alone
  viability: 102% (inactive)
[9]; at 0.00122 µM, OCI-P5x cells, without rucaparib
  viability: 101% (inactive)
[9]; at 0.00488 µM, OCI-C5x cells, with rucaparib 10 µM, 100% = cells with rucaparib alone
  viability: 113% (inactive)
[9]; at 0.00488 µM, OCI-C5x cells, without rucaparib
  viability: 118% (inactive)
[9]; at 0.00488 µM, OCI-P5x cells, with rucaparib 20 µM, 100% = cells with rucaparib alone
  viability: 107% (inactive)
[9]; at 0.00488 µM, OCI-P5x cells, without rucaparib
  viability: 95.3% (active)
[9]; at 0.0195 µM, OCI-C5x cells, with rucaparib 10 µM, 100% = cells with rucaparib alone
  viability: 116% (inactive)
[9]; at 0.0195 µM, OCI-C5x cells, without rucaparib
  viability: 114% (inactive)
[9]; at 0.0195 µM, OCI-P5x cells, with rucaparib 20 µM, 100% = cells with rucaparib alone
  viability: 105% (inactive)
[9]; at 0.0195 µM, OCI-P5x cells, without rucaparib
  viability: 99.2% (active)
[9]; at 0.0781 µM, OCI-C5x cells, with rucaparib 10 µM, 100% = cells with rucaparib alone
  viability: 112% (inactive)
[9]; at 0.0781 µM, OCI-C5x cells, without rucaparib
  viability: 115% (inactive)
[9]; at 0.0781 µM, OCI-P5x cells, with rucaparib 20 µM, 100% = cells with rucaparib alone
  viability: 101% (inactive)
[9]; at 0.0781 µM, OCI-P5x cells, without rucaparib
  viability: 99.7% (active)
[9]; at 0.313 µM, OCI-C5x cells, with rucaparib 10 µM, 100% = cells with rucaparib alone
  viability: 112% (inactive)
[9]; at 0.313 µM, OCI-C5x cells, without rucaparib
  viability: 115% (inactive)
[9]; at 0.313 µM, OCI-P5x cells, with rucaparib 20 µM, 100% = cells with rucaparib alone
  viability: 106% (inactive)
[9]; at 0.313 µM, OCI-P5x cells, without rucaparib
  viability: 94.9% (active)
[9]; at 1.25 µM, OCI-C5x cells, with rucaparib 10 µM, 100% = cells with rucaparib alone
  viability: 117% (inactive)
[9]; at 1.25 µM, OCI-C5x cells, without rucaparib
  viability: 114% (inactive)
[9]; at 1.25 µM, OCI-P5x cells, with rucaparib 20 µM, 100% = cells with rucaparib alone
  viability: 97.6% (active)
[9]; at 1.25 µM, OCI-P5x cells, without rucaparib
  viability: 97.1% (active)
[9]; at 5 µM, OCI-C5x cells, with rucaparib 10 µM, 100% = cells with rucaparib alone
  viability: 164% (inactive)
[9]; at 5 µM, OCI-C5x cells, without rucaparib
  viability: 162% (inactive)
[9]; at 5 µM, OCI-P5x cells, with rucaparib 20 µM, 100% = cells with rucaparib alone
  viability: 76.9% (active)
[9]; at 5 µM, OCI-P5x cells, without rucaparib
  viability: 95.4% (active)

## Nc1ncnc2c1nc(Cl)n2[C@@H]1O[C@H](CO)[C@@H](O)[C@H]1O
[1]
  AC50: 16.6 µM (active)
[8]
  AC50: 23.5 µM (active)
[4]
  outcome: inactive

## O=C(/C=C/C#Cc1cccc(NS(=O)(=O)c2ccccc2)c1)NO
[1]
  AC50: 1.29 µM (active)
[3]
  AC50: 1.82 µM (active)
[2]
  AC50: 1.82 µM (active)
[10]
  SSMD: -2.13
  cell count: 6610
  plate-normalised HSF1 focus index: 0.874 (inactive)

## NCc1ccc(OCCCc2sc(-c3ccc4c(c3)/C(=N/Nc3nc5ccccc5s3)CCC4)nc2C(=O)O)cc1
[1]
  outcome: inactive
[3]
  outcome: inactive
[4]
  outcome: inactive
